Reference: ChEMBL document CHEMBL2218924, “A broad activity screen in support of a chemogenomic map for kinase signalling research and drug discovery” (Biochem J, 2013)

Key:
[1] = molecular target: Calcium/calmodulin-dependent protein kinase type 1 (Homo sapiens) (UniProt Q14012); details: at 1 µM
[2] = molecular target: Calcium/calmodulin-dependent protein kinase type 1 (Homo sapiens) (UniProt Q14012); details: at 10 µM
[3] = molecular target: Calcium/calmodulin-dependent protein kinase type II subunit beta (Homo sapiens) (UniProt Q13554); details: at 1 µM
Calcium/calmodulin-dependent protein kinase type II subunit beta (Homo sapiens), sequence (Q13554 whole entry): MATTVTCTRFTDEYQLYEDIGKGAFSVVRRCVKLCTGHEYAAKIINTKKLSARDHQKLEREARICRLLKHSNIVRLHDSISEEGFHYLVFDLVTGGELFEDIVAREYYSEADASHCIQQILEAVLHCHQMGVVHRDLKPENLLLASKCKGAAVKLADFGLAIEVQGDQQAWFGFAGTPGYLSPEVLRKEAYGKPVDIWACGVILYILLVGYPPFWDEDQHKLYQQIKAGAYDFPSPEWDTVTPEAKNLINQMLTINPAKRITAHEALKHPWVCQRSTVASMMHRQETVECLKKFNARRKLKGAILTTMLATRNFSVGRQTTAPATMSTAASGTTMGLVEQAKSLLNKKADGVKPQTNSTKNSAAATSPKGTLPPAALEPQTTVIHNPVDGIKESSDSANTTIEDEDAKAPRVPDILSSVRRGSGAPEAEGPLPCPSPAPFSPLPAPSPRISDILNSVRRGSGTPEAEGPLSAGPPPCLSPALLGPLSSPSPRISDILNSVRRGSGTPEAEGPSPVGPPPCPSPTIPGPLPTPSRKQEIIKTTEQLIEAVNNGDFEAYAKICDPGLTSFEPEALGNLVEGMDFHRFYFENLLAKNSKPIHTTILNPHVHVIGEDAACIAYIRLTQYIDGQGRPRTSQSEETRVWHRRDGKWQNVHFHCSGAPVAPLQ

[4] = molecular target: Calcium/calmodulin-dependent protein kinase type II subunit beta (Homo sapiens) (UniProt Q13554); details: at 10 µM
[5] = molecular target: Calcium/calmodulin-dependent protein kinase type II subunit gamma (Homo sapiens) (UniProt Q13555); details: at 1 µM
Calcium/calmodulin-dependent protein kinase type II subunit gamma (Homo sapiens), sequence (Q13555 whole entry): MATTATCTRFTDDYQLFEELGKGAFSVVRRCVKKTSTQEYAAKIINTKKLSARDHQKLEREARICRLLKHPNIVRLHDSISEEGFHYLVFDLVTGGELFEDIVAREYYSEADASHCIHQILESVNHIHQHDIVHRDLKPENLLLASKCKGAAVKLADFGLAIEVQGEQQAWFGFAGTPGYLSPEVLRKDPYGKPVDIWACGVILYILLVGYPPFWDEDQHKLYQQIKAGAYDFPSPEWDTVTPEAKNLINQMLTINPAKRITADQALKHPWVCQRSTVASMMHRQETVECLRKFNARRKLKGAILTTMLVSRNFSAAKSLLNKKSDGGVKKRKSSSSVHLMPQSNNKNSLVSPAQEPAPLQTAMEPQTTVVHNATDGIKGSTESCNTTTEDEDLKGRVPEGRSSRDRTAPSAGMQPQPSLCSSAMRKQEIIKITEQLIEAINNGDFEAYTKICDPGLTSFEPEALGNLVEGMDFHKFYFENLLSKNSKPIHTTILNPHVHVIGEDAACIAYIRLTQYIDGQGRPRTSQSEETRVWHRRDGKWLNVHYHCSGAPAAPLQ

[6] = molecular target: Calcium/calmodulin-dependent protein kinase type II subunit gamma (Homo sapiens) (UniProt Q13555); details: at 10 µM
[7] = molecular target: Calcium/calmodulin-dependent protein kinase type II subunit delta (Homo sapiens) (UniProt Q13557); details: at 1 µM
Calcium/calmodulin-dependent protein kinase type II subunit delta (Homo sapiens), sequence (Q13557 whole entry): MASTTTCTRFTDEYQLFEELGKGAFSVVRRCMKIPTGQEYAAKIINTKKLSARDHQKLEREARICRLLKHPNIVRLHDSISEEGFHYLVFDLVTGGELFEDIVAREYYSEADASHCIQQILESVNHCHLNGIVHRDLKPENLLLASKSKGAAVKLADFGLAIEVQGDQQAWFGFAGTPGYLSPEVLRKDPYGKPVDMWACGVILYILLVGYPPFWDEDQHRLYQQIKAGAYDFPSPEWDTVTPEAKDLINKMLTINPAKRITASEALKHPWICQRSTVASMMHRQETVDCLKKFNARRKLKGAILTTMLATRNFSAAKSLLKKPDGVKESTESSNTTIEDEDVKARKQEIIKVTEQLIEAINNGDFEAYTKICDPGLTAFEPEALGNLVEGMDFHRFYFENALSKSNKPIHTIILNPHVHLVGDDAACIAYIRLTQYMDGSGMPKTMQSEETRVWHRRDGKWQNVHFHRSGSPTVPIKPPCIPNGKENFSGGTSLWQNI

[8] = molecular target: Calcium/calmodulin-dependent protein kinase type II subunit delta (Homo sapiens) (UniProt Q13557); details: at 10 µM
[9] = molecular target: T1, Calcium/calmodulin-dependent protein kinase type IV (Homo sapiens) (UniProt Q16566); details: at 1 µM
T1 sequence (whole entry): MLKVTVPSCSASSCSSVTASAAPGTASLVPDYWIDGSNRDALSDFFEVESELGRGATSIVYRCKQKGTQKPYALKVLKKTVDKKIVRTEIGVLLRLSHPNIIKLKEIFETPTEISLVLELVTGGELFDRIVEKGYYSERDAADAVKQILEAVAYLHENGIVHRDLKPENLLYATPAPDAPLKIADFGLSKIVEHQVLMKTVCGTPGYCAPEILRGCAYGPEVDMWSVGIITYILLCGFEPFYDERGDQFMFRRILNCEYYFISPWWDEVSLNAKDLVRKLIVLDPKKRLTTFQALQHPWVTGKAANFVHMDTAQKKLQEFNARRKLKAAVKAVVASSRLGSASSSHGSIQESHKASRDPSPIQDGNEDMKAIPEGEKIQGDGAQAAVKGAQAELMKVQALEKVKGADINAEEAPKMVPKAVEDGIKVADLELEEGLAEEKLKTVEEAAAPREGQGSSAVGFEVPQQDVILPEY

[10] = molecular target: T1, Calcium/calmodulin-dependent protein kinase type IV (Homo sapiens); details: at 10 µM
[11] = molecular target: Death-associated protein kinase 1 (Homo sapiens) (UniProt P53355); details: at 10 µM
Death-associated protein kinase 1 (Homo sapiens), sequence (P53355 whole entry, looked up): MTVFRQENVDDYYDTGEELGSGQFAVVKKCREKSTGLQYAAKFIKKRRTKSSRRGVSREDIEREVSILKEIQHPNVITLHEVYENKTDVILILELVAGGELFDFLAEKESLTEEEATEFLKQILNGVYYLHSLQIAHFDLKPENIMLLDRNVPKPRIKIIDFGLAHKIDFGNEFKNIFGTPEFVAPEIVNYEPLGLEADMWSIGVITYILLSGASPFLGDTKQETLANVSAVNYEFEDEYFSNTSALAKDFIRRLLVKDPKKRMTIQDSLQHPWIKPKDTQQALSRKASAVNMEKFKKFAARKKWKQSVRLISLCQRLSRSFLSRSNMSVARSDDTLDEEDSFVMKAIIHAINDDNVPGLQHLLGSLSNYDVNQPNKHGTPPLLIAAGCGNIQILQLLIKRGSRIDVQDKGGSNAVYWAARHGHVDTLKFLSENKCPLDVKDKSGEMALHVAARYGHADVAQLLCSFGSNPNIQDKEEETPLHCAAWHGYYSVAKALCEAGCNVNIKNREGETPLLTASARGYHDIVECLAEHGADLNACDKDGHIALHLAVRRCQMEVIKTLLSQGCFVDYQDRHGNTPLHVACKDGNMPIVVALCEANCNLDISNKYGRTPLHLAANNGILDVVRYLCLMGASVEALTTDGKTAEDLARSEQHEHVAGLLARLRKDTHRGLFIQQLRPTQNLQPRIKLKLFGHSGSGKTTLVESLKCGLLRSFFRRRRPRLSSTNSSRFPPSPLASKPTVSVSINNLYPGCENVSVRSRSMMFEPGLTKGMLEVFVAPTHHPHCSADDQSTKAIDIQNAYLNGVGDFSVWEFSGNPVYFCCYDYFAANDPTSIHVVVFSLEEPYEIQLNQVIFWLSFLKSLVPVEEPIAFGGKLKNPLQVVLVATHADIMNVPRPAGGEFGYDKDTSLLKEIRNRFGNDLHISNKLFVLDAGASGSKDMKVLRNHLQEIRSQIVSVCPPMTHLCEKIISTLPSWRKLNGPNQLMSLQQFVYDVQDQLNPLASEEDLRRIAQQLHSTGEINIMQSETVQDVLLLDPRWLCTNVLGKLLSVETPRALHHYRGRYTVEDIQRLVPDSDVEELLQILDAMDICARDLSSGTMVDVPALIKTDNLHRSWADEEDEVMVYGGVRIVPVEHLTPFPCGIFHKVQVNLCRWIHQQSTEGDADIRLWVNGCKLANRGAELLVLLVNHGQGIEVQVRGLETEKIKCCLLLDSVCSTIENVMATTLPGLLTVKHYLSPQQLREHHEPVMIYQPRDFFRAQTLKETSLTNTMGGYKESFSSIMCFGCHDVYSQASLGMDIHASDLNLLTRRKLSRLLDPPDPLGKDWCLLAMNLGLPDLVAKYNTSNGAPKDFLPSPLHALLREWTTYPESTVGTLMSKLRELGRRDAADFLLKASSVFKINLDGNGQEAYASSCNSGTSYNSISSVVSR

[12] = molecular target: Death-associated protein kinase 2 (Homo sapiens) (UniProt Q9UIK4); details: at 1 µM
Death-associated protein kinase 2 (Homo sapiens), sequence (Q9UIK4 whole entry, looked up): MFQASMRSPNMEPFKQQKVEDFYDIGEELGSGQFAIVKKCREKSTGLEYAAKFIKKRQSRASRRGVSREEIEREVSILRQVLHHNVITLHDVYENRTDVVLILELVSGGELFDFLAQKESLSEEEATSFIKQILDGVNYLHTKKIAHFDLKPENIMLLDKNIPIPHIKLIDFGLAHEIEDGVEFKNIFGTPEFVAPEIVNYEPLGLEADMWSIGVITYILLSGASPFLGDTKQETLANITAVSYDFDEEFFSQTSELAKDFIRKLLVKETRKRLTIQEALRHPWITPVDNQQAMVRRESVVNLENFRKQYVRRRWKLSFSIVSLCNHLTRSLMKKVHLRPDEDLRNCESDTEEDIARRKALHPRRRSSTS

[13] = molecular target: Death-associated protein kinase 2 (Homo sapiens) (UniProt Q9UIK4); details: at 10 µM
[14] = molecular target: T2, Serine/threonine-protein kinase DCLK2 (Homo sapiens) (UniProt Q8N568); details: at 1 µM
T2 sequence (whole entry): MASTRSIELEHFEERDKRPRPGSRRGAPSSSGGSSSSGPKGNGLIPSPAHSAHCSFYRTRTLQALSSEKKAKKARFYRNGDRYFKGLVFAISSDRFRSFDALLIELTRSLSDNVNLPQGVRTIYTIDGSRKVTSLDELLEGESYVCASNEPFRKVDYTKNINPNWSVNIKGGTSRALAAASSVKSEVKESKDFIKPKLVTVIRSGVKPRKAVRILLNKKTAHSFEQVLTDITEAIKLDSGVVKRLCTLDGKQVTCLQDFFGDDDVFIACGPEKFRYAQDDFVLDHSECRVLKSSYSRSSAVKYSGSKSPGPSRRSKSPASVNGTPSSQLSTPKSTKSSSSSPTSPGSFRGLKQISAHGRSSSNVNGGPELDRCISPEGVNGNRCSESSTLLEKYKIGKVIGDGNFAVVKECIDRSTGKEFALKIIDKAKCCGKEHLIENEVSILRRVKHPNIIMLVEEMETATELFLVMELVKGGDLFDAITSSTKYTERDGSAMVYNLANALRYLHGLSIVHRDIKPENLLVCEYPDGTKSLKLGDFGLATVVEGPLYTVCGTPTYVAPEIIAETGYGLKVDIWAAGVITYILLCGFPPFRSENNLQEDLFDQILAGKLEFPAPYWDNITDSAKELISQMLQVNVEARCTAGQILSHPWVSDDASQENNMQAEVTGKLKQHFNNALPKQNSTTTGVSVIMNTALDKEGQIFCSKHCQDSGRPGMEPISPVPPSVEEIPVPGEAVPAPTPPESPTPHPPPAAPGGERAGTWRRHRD

[15] = molecular target: T2, Serine/threonine-protein kinase DCLK2 (Homo sapiens); details: at 10 µM
[16] = molecular target: T3, Discoidin domain-containing receptor 2 (Homo sapiens) (UniProt Q16832); details: at 1 µM
T3 sequence (whole entry): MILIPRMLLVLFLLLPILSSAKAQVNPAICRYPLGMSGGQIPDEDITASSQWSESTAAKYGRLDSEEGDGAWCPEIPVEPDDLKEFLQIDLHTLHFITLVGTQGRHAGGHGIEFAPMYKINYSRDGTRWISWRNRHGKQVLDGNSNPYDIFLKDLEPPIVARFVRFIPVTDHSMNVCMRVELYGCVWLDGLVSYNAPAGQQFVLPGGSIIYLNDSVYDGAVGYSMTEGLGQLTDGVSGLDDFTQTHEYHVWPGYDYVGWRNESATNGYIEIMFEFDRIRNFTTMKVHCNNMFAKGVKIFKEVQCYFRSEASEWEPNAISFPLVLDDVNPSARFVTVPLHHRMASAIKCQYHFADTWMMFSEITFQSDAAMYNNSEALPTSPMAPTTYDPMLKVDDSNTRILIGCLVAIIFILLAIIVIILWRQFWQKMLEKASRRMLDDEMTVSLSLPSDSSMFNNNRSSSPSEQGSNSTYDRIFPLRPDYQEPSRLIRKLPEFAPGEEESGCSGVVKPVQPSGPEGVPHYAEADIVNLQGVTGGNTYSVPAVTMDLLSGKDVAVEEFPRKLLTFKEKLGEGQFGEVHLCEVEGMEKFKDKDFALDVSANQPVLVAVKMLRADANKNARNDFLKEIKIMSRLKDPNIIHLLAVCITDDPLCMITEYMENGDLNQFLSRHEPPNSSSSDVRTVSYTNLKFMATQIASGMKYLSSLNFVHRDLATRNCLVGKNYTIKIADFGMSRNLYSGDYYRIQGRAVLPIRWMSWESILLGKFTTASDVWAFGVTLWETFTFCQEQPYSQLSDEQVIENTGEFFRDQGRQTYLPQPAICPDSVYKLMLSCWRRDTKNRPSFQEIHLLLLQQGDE

[17] = molecular target: T3, Discoidin domain-containing receptor 2 (Homo sapiens); details: at 10 µM
[18] = molecular target: T4, Myotonin-protein kinase (Homo sapiens) (UniProt Q09013); details: at 1 µM
T4 sequence (whole entry): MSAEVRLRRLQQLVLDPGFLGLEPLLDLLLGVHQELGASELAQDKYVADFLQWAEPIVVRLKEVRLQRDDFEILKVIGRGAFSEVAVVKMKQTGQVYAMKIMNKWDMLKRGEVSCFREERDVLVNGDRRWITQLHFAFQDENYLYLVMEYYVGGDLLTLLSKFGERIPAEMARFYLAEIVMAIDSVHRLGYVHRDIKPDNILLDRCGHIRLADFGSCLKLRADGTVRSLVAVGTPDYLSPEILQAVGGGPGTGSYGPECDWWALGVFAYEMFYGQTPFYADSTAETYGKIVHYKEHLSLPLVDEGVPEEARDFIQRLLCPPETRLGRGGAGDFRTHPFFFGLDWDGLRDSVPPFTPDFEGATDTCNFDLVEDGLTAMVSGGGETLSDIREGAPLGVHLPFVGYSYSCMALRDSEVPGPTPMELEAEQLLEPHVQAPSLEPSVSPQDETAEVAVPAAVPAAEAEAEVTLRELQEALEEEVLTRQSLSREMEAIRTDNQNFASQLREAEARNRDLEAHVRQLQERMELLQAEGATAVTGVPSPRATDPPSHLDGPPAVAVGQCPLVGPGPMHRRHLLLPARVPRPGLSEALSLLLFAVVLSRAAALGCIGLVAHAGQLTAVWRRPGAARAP

[19] = molecular target: T4, Myotonin-protein kinase (Homo sapiens); details: at 10 µM
[20] = molecular target: T5, Serine/threonine-protein kinase 17A (Homo sapiens) (UniProt Q9UEE5); details: at 1 µM
T5 sequence (whole entry): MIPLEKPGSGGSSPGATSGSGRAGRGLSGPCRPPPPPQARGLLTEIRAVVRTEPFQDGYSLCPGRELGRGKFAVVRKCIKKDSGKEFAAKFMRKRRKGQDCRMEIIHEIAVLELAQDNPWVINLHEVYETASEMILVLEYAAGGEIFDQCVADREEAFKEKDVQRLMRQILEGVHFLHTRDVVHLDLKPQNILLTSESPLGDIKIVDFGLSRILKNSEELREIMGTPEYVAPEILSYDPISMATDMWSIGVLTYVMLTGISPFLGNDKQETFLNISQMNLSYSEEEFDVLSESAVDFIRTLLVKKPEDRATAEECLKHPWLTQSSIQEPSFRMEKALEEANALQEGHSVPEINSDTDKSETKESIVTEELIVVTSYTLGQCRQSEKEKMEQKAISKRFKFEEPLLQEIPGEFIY

Calcium/calmodulin-dependent protein kinase type 1 (Homo sapiens), sequence (Q14012 whole entry, looked up): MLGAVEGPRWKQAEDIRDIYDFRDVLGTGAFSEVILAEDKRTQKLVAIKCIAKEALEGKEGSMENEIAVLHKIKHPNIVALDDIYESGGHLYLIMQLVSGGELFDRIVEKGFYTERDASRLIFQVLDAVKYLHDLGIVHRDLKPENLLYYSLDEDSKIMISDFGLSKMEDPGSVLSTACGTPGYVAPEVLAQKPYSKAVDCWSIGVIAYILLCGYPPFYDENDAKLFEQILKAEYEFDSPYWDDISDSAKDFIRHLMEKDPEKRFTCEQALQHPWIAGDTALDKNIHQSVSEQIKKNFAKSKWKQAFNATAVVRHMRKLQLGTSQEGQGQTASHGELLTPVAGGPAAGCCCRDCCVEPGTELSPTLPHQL

SMILES: CCOc1cc2ncnc(Nc3cccc(Br)c3)c2cc1OCC
- residual activity [1]: 107%
- residual activity [2]: 84%
- residual activity [3]: 91%
- residual activity [4]: 64%
- residual activity [5]: 82%
- residual activity [6]: 40%
- residual activity [7]: 85%
- residual activity [8]: 38%
- residual activity [9]: 97%
- residual activity [10]: 93%
- residual activity [11]: 85%
- residual activity [12]: 105%
- residual activity [13]: 102%
- residual activity [14]: 84%
- residual activity [15]: 66%
- residual activity [16]: 93%
- residual activity [17]: 66%
- residual activity [18]: 109%
- residual activity [19]: 135%
- residual activity [20]: 113%

SMILES: O=C1NC(=O)c2cc(Nc3ccc(F)cc3)c(Nc3ccc(F)cc3)cc21
- residual activity [1]: 109%
- residual activity [2]: 71%
- residual activity [3]: 85%
- residual activity [4]: 50%
- residual activity [5]: 111%
- residual activity [6]: 102%
- residual activity [7]: 110%
- residual activity [8]: 88%
- residual activity [9]: 119%
- residual activity [10]: 66%
- residual activity [11]: 76%
- residual activity [12]: 77%
- residual activity [13]: 84%
- residual activity [14]: 76%
- residual activity [15]: 89%
- residual activity [16]: 92%
- residual activity [17]: 51%
- residual activity [18]: 125%
- residual activity [19]: 129%
- residual activity [20]: 105%

SMILES: c1ccc(-c2n[nH]c3c2oc2ccccc23)cc1
- residual activity [1]: 115%
- residual activity [2]: 136%
- residual activity [3]: 87%
- residual activity [4]: 36%
- residual activity [5]: 81%
- residual activity [6]: 25%
- residual activity [7]: 79%
- residual activity [8]: 22%
- residual activity [10]: 90%
- residual activity [11]: 98%
- residual activity [14]: 82%
- residual activity [15]: 74%
- residual activity [18]: 146%
- residual activity [19]: 121%
- residual activity [20]: 43%

SMILES: CCC(=O)Nc1ccc2ncnc(Nc3cccc(Br)c3)c2c1
- residual activity [1]: 96%
- residual activity [2]: 98%
- residual activity [3]: 90%
- residual activity [4]: 80%
- residual activity [5]: 100%
- residual activity [6]: 74%
- residual activity [7]: 109%
- residual activity [8]: 79%
- residual activity [9]: 123%
- residual activity [10]: 73%
- residual activity [11]: 93%
- residual activity [12]: 98%
- residual activity [13]: 107%
- residual activity [14]: 79%
- residual activity [15]: 100%
- residual activity [16]: 92%
- residual activity [17]: 82%
- residual activity [18]: 112%
- residual activity [19]: 118%
- residual activity [20]: 95%

SMILES: C[C@@H](N)[C@H]1CC[C@H](C(=O)Nc2ccncc2)CC1
- residual activity [1]: 123%
- residual activity [2]: 125%
- residual activity [5]: 100%
- residual activity [6]: 89%
- residual activity [7]: 107%
- residual activity [8]: 92%
- residual activity [9]: 90%
- residual activity [10]: 90%
- residual activity [11]: 104%
- residual activity [12]: 88%
- residual activity [13]: 85%
- residual activity [14]: 110%
- residual activity [15]: 87%
- residual activity [16]: 108%
- residual activity [17]: 105%
- residual activity [18]: 95%
- residual activity [19]: 95%
- residual activity [20]: 70%

SMILES: COc1cc2ncc(-c3ccccc3)nc2cc1OC
- residual activity [3]: 100%
- residual activity [4]: 82%
- residual activity [6]: 78%
- residual activity [8]: 80%
- residual activity [10]: 60%
- residual activity [11]: 78%
- residual activity [12]: 83%
- residual activity [15]: 52%
- residual activity [17]: 92%
- residual activity [20]: 124%

SMILES: Oc1n[nH]c2nnc(-c3c(-c4ccccc4)nn4ccccc34)cc12
- residual activity [1]: 92%
- residual activity [2]: 79%
- residual activity [3]: 91%
- residual activity [4]: 80%
- residual activity [5]: 90%
- residual activity [6]: 78%
- residual activity [7]: 87%
- residual activity [8]: 82%
- residual activity [9]: 105%
- residual activity [10]: 96%
- residual activity [11]: 39%
- residual activity [12]: 62%
- residual activity [13]: 43%
- residual activity [14]: 85%
- residual activity [15]: 92%
- residual activity [16]: 92%
- residual activity [17]: 95%
- residual activity [18]: 69%
- residual activity [19]: 83%
- residual activity [20]: 78%

SMILES: N#Cc1cnc2cnc(NCc3cccnc3)cc2c1Nc1ccc(F)c(Cl)c1
- residual activity [1]: 42%
- residual activity [2]: 26%
- residual activity [3]: -2%
- residual activity [4]: 1%
- residual activity [5]: 0%
- residual activity [6]: -1%
- residual activity [7]: -1%
- residual activity [8]: 0%
- residual activity [9]: 98%
- residual activity [10]: 102%
- residual activity [11]: 55%
- residual activity [12]: 14%
- residual activity [13]: 2%
- residual activity [16]: 80%
- residual activity [17]: 53%
- residual activity [18]: 100%
- residual activity [19]: 69%
- residual activity [20]: 30%
